Source: PubChem (several laboratories)
Rows were chosen to be rich in hits. Some 1.2% of all compounds tested hit in one or more screens of this group.
MsrA inhibitor: bovine MsrA inhibition | purified bovine MsrA, absorbance read-out | inhibition, % at 15.5 µM | 360,000 tested, 0.75% active
bovine MsrA act: activators of bovine methionine sulfoxide reductase A; 360,000 tested, 0.3% active; purified bovine MsrA, absorbance read-out; activation, % at 10.6 µM; AID 602163; in the data active = activation above about 7.5%
NPR1 activator: GC-A (human) enzyme activation. AID 1671463. activation, % at 10 µM. 370,000 tested, 0.14% active. P16066. HEK293 GC-A cells, cGMP TR-FRET, EC30 ANP; 0% at EC30 ANP, 100% saturating ANP; in the data active = activation above about 40%
NPR2 activator: GC-B (human) receptor activation. 370,000 tested, 0.11% active. HEK293-GC-B cells, CNP EC30, cGMP TR-FRET; 0% at EC30 CNP, 100% saturating CNP. activation, % at 10 µM. P20594;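 active = activation at 10 µM reaching about 35% in either raw or pattern-adjusted values, limit read from the data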
Target sequence (P20594 whole entry, looked up): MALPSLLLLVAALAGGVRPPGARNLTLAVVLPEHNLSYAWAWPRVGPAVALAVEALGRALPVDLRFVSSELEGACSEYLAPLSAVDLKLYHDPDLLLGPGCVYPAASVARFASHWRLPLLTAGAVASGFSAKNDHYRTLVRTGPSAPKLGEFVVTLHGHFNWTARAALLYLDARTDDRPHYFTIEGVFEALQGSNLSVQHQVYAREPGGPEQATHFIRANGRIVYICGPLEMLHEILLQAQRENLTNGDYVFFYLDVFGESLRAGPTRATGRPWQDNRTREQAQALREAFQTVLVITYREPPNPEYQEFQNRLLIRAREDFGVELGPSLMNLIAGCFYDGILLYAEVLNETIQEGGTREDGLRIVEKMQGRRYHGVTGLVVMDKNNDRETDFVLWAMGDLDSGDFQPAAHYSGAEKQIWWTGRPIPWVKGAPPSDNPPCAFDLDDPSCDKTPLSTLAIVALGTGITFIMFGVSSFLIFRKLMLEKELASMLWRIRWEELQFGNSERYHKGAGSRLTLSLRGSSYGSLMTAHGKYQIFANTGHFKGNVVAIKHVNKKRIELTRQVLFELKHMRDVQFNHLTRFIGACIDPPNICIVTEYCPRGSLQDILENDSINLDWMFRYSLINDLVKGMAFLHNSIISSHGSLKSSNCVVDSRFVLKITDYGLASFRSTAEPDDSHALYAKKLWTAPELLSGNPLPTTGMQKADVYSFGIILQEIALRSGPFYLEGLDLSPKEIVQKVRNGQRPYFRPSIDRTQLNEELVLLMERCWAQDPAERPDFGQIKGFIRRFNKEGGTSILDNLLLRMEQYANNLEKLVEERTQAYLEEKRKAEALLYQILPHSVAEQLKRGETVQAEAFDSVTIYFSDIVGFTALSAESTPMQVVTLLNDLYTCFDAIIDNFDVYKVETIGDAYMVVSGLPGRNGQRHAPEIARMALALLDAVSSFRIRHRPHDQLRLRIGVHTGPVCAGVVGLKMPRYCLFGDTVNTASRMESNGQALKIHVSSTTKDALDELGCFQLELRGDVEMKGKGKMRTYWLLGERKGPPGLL
MsrA inh confirm: confirmation of bovine MsrA inhibitors; 2,300 tested, 41% active; AID 651822; inhibition, % at 15.5 µM; shares compounds with MsrA inhibitor; purified bovine MsrA, absorbance read-out;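 also: coupled to thioredoxin reductase with NADPH and selenocystamine and DMSO as substrate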
Each line names hits and unclear results; the compound was inactive in the other large screens (follow-up assays come after a bar, where shown). Rule as the data show it, unless noted: active = inhibition above about 4.5%; inactive = the rest.

CCC1=[N+](C)CCn2c(C)ccc21	MsrA inhibitor 6.5 | MsrA inh confirm inactive
COc1ccc(CC(=O)N2CCN(C(=O)c3ccc4nc(C)n(C5CCCC5)c4c3)CC2)cc1	none (no result: MsrA inhibitor, bovine MsrA act)
Cc1ccc(-n2ccc(=O)c(C(=O)Nc3ccc(S(=O)(=O)Nc4onc(C)c4C)cc3)n2)cc1	MsrA inhibitor 4.8 | MsrA inh confirm inactive
COc1ccccc1-n1c(C)cc(/C=C2\C(=N)N3N=C(CC(=O)N4CCOCC4)SC3=NC2=O)c1C	MsrA inhibitor 5.3 | MsrA inh confirm inactive
c1ccc(N2CCOCCOCCOCCOCC2)cc1	none
CCN(/N=C/c1cccs1)c1cc(=O)n(C)c(=O)[nH]1	MsrA inhibitor 7.2 | MsrA inh confirm 6.7
C[C@H]1[C@H](NC(=O)c2ccc(Cl)cc2)CC[C@@]23CCCN2C(=O)CCC[C@@H]13	none (no result: MsrA inhibitor, bovine MsrA act)
Nc1nc2c(ncn2[C@@H]2O[C@H](C(=O)N[C@@H](Cc3ccccc3)C(=O)NCc3ccc4c(c3)OCO4)[C@@H](O)[C@H]2O)c(=O)[nH]1	none (no result: bovine MsrA act)
CC(C)[C@@H]1OC(=O)[C@@H]2CCCN2C(=O)[C@H](C)OC(=O)[C@H](C)[C@@H](C(C)C)NC(=O)[C@@H]2CCCN2C(=O)[C@H]([C@H](C)Cc2ccccc2)NC(=O)[C@@H]2CCCN2C(=O)[C@@H](C(C)C)N(C)C1=O	none (no result: MsrA inhibitor, bovine MsrA act)
O=C1NC(Cc2ccccc2)c2nc3cc(F)ccc3c(=O)n2-c2ncccc21 (configuration not stated)	none
COc1cc(OC)c(CN2CCCN(C)CC2)cc1Br	none
CC1=N/C(=C\c2ccc3c(c2)OCO3)C(=O)N1c1ccc(C(=O)O)cc1	MsrA inhibitor 5.6 | MsrA inh confirm inactive
CC(C)Cc1nc(SCC(=O)N2CCCC2)c2c(=O)n(C)c(=O)n(C)c2n1	MsrA inhibitor 8.0 | MsrA inh confirm 7.2
COc1ccc(S(=O)(=O)NCc2ccc(C(=O)N3CCN(Cc4ccccc4)CC3)cc2)cc1	none
CCOC(=O)/C(C#N)=C/c1cn(CCC(=O)O)nc1-c1ccc(OC)cc1	MsrA inhibitor 5.0 | MsrA inh confirm inactive
O=C(CSc1nnc(-c2cccnc2)n1-c1ccc(Cl)cc1)Nc1ccccc1-c1ccccc1	none (no result: MsrA inhibitor, bovine MsrA act)
COCCn1c(SCC(=O)c2c(N)n(C3CC3)c(=O)[nH]c2=O)nnc1-c1ccc(Cl)cc1	MsrA inhibitor 6.0 | MsrA inh confirm inactive
COc1ccc(-c2cc(NC=O)c3ncc(-c4cccc(C(=O)NCCN(C)C)c4)n3c2)cc1	MsrA inhibitor 11 | MsrA inh confirm inactive
O=C(O)c1ccc(N=NN2CCCC2)cc1	MsrA inhibitor 5.1 | MsrA inh confirm inactive
Cc1nc(N/N=C/c2cccc(F)c2)cc(N2CCOCC2)n1	none
CC(C)c1ccc(S(=O)(=O)/N=C2\C=C(NS(=O)(=O)c3ccccc3)C(=O)c3ccccc32)cc1	none
COc1ccc([C@@]23CCN=C2c2[nH]c4ccccc4c2CCN3)c(N)c1	none (no result: MsrA inhibitor, bovine MsrA act)
O=[N+]([O-])c1cc(/C=N/n2c(-c3cccnc3)n[nH]c2=S)ccc1Cl	MsrA inhibitor 12 | MsrA inh confirm 6.8
CC[n+]1c(/C=C(\C)OC)sc2ccccc21	MsrA inhibitor 5.8 | MsrA inh confirm 5.0
Cc1nn(CCC(=O)NNC(=O)NCc2ccccc2)c(C)c1[N+](=O)[O-]	none (no result: MsrA inhibitor, bovine MsrA act)
CC1Cc2ccccc2N1C(=O)COC(=O)c1cc(Br)ccc1O (configuration not stated)	none
O=C(Cc1ccc2cccnc2c1)c1ccc(O)cc1O	MsrA inhibitor 5.0 | MsrA inh confirm inactive
CC(=O)c1ccc(-c2nc3ccccc3n2C)o1	MsrA inhibitor 6.7 | MsrA inh confirm inactive
C=CCn1c(NC(=O)c2ccco2)nc2ccccc21	MsrA inhibitor 4.8 | MsrA inh confirm inactive
COc1ccc(NS(=O)(=O)c2cccc(C(=O)NCC(c3ccc(OC)cc3)N3CCCC3)c2)cc1 (configuration not stated)	none
O=c1cc(-c2ccc(O)c(O)c2)oc2c(C3O[C@H](CO)[C@@H](O)[C@H](O)[C@H]3O)c(O)cc(O)c12 (some centres not stated)	MsrA inhibitor 5.6 | MsrA inh confirm inactive
COc1ccc2c3c([nH]c2c1)C1=NCC[C@]12c1ccccc1N=CN2CC3	none (no result: MsrA inhibitor, bovine MsrA act)
CCn1c(Cc2cccs2)nnc1SCC(=O)Nc1ccc2c(c1)OCCO2	none (no result: MsrA inhibitor, bovine MsrA act)
O=c1c2cc(Cl)ccc2oc2nc3n(c(=O)c12)CCCS3	MsrA inhibitor 8.9 | MsrA inh confirm inactive
C(=C\c1ccco1)/C=N/n1cnnc1	MsrA inhibitor 4.7 | MsrA inh confirm 5.7
O=C(N/N=C/c1ccc([N+](=O)[O-])cc1)c1[nH]ncc1Br	MsrA inhibitor 4.9 | MsrA inh confirm inactive
CC(=O)OCCn1c(C)[n+](CCOC(C)=O)c2cc(Cl)c(Cl)cc21	none
O=C(C1=C(O)C(=O)N(CCCn2ccnc2)C1c1cccc(Br)c1)c1ccco1 (configuration not stated)	MsrA inhibitor 13 | MsrA inh confirm 7.8
CCN(CC)S(=O)(=O)c1cccc(-c2n[nH]c(=S)n2/N=C/c2ccc(OC)cc2)c1	MsrA inhibitor 7.7 | MsrA inh confirm inactive
O=C(C1=C(O)C(=O)N(CCCn2ccnc2)C1c1ccccc1)c1ccco1 (configuration not stated)	none (no result: MsrA inhibitor, NPR1 activator, NPR2 activator)
Cc1nnc(SCC(=O)NCCN2C(=O)CSC2=O)n1-c1ccccc1	none
COc1cc(/C=N/NC(=O)c2ccc3c(c2)OCCO3)cc(Cl)c1O	MsrA inhibitor 6.0 | MsrA inh confirm 5.0
CC(=O)Nc1ccc(N=C(C2=C(O)c3ccccc3C2=O)c2ccccc2)cc1	MsrA inhibitor 4.7 | MsrA inh confirm inactive
Cc1ccc(Nc2ccc(C(N)=O)cc2[N+](=O)[O-])cc1C	MsrA inhibitor 19 | MsrA inh confirm 12
O=C(Nc1nc2cc3c(cc2s1)OCO3)C1=COCCO1	MsrA inhibitor 5.2 | MsrA inh confirm inactive
O=S1(=O)c2ccc(N3CCN(Cc4ccccc4F)CC3)cc2Oc2ccccc2CN1Cc1cn(Cc2cccc(C(F)(F)F)c2)nn1	none (no result: MsrA inhibitor, bovine MsrA act)
C=CCNc1nc(N)c(C(=O)Nc2cc(C)on2)s1	MsrA inhibitor 6.2 | MsrA inh confirm inactive
CN(Cc1ccccc1)C(=O)c1csc([C@H]2C[C@H](O)[C@@H](CO)O2)n1	none
Cc1noc(NS(=O)(=O)c2ccc(NC(=O)c3cnc4scc(C)n4c3=O)cc2)c1C	MsrA inhibitor 5.8 | MsrA inh confirm 6.2
Cc1ccc(/C=C2\C(=N)N3N=C(CC(=O)N4CCOCC4)SC3=NC2=O)o1	MsrA inhibitor 5.2 | MsrA inh confirm inactive
C=CCc1cc(/C=C2/NC(=O)NC2=O)cc(OCC)c1O	MsrA inhibitor 4.8 | MsrA inh confirm inactive
Cc1ccsc1C=Nn1c(-c2n[nH]c3c2CCC3)n[nH]c1=S	none (no result: MsrA inhibitor, bovine MsrA act)
C/C(=N\O)C(C)/[N+]([O-])=C/c1nc(C)c(C)n1O (configuration not stated)	MsrA inhibitor 5.2 | MsrA inh confirm inactive
Cc1ccc(-c2cc(C(=O)NN=Cc3cccc4ccccc34)[nH]n2)cc1C	none (no result: MsrA inhibitor, bovine MsrA act)
CCC(=O)OCCCN1CCC2(CCC(c3ccccc3)CC2)C1=O (configuration not stated)	none (no result: MsrA inhibitor, bovine MsrA act)
CCN1C(=O)/C(=C\N(C(C)=O)c2ccccc2)OC1=S	MsrA inhibitor 6.7 | MsrA inh confirm 5.0
O=C(c1cccc(Br)c1)N1CCC(Oc2cccnc2)CC1	none (no result: MsrA inhibitor, bovine MsrA act)
CCOC(=O)[C@]12CCCCC/C=C\1N(CCc1ccc(Cl)cc1)C(=O)[C@H]2CC(=O)NCc1cccc2ccccc12	none (no result: MsrA inhibitor, bovine MsrA act)
CCN(CC)C(=O)Cn1c2ccccc2c2nc3n(c(=O)c21)CCS3	none (no result: MsrA inhibitor, bovine MsrA act)
